Experimental data reported in PubChem BioAssay (NCATS).
“And” between values parts separate entries of the source, which are not always exact repeats. Equal values may be shown once. Records with an inconclusive call do not appear. A call without a number means that no potency is given here. Some compounds were tested as several samples or in several runs, with calls that do not always agree. The source made the active and inactive calls. Calls follow the shape of the dose curve; as a rule, active = well fitted curve in the direction sought with a large enough effect; inconclusive = small, poorly fitted or top-dose-only effect, or another doubt; inactive = no such curve, though single readings can be large; an effect the other way counts as inactive or inconclusive.

Tests used:
[1] = P-glycoprotein substrates identified in KB-8-5-11 adenocarcinoma cell line, qHTS therapeutic library screen (AID 1346987); also: nearly all actives have a fitted effect of over 65% in size
How it was run: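 P-gp-mediated resistance screen: KB-8-5-11 cells treated 72 h with compounds in dose-response. CellTiter-Glo viability.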

[2] = NS1 protein of Zika virus - qHTS assay to identify small molecule inhibitors in human HEK 293 cells (AID 1347053); also: nearly all actives have a fitted effect of over 55% in size
How it was run: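 HEK 293 cells, seeded 20 h at 37 C, were pretreated with compound 1 h, then infected with ZIKV MR766 (MOI = 0.5) for 24 h. NS1 was read by TR-FRET with two anti-NS1 antibodies, normalized to uninfected and infected wells.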
Potency is read from the fitted curve at half-maximal effect.

Row | SMILES | Potency [1] | Potency [2]
1 | C[N+]1(C)[C@@H]2CC[C@H]1CC(OC(=O)C(CO)c1ccccc1)C2 (stereo partly drawn) | inactive | inactive
2 | C[C@]12CC[C@H]3[C@@H](CCC4=CC(=O)CC[C@@H]43)[C@@H]1CC[C@@H]2O | 2.91 µM (active) and 5.8 µM (active) | inactive
3 | CCNc1nc(Cl)nc(NCC)n1 | inactive | inactive
4 | CCC(OC(C)=O)C(CC(C)NC)(c1ccccc1)c1ccccc1 (stereo not drawn) | 20 µM (active) | inactive
5 | CCC1(c2ccccc2)CCC(=O)NC1=O (stereo not drawn) | inactive | inactive
6 | Cc1cccc(Cc2cnc[nH]2)c1C | inactive | inactive
7 | CCS(=O)(=O)C(C)(C)S(=O)(=O)CC | inactive | inactive
8 | COc1ccc(OC)c(CC(C)N)c1 (stereo not drawn) | inactive | inactive
9 | CN(C)CCc1c[nH]c2ccccc12 | inactive | inactive
10 | COCC(=O)N(c1c(C)cccc1C)C(C)C(=O)OC (stereo not drawn) | inactive | inactive
11 | C[C@@H]1C[C@@H]([C@H](O)CC2CC(=O)NC(=O)C2)C(=O)[C@@H](C)C1 | 2.31 µM (active) and 590 nM (active) | inactive and 93.5 nM (active)
12 | O=C(O)Cc1ccccc1 | inactive | inactive
13 | N#Cc1nn(-c2c(Cl)cc(C(F)(F)F)cc2Cl)c(N)c1S(=O)C(F)(F)F (stereo not drawn) | inactive | inactive
14 | C[C@H]1C(=O)O[C@@H]2CCN3CC=C(COC(=O)[C@](C)(O)[C@]1(C)O)[C@H]23 | inactive | inactive
15 | NC1(c2ccccc2)CCCCC1 | inactive | inactive
16 | CCOC(=O)c1ncn2c1CN(C)C(=O)c1c(I)cccc1-2 | inactive | inactive
17 | CNC(=O)Oc1cccc2ccccc12 | inactive | inactive
18 | COc1cc(CC(C)N)cc2c1OCO2 (stereo not drawn) | inactive | inactive
19 | ClC1=C(Cl)C2(Cl)C(CBr)CC1(Cl)C2(Cl)Cl (stereo not drawn) | inactive | inactive
20 | CC1=C2[C@H]3OC(=O)[C@@H](C)[C@@H]3CC[C@@]2(C)C=CC1=O | inactive | inactive
21 | CCC(=O)OC1(c2ccccc2)CCN(C)CC1 | inactive | inactive
22 | CCN(CC)C(C)C(=O)c1ccccc1 (stereo not drawn) | inactive | inactive
23 | CCC1(c2cccc(O)c2)CCCCN(C)C1 (stereo not drawn) | inactive | inactive
24 | CCOC(=O)NC(O)C(Cl)(Cl)Cl (stereo not drawn) | inactive | inactive
25 | COP(=O)(OC)C(O)C(Cl)(Cl)Cl (stereo not drawn) | inactive | inactive
26 | COc1cc(CC(C)N)c(OC)cc1Br (stereo not drawn) | inactive | inactive

Row | SMILES | Potency [1] | Potency [2]
27 | Oc1ccc([C@H]2CNCc3c2ccc(O)c3O)cc1O | inactive | inactive
28 | COc1ccc(CN2CCNCC2)c(OC)c1OC | inactive | inactive
29 | C[C@]12CC[C@H](O)CC1=CC[C@@H]1[C@@H]2CC[C@]2(C)C(=O)CC[C@@H]12 | inactive | inactive
30 | c1cc2c(c(N3CCNCC3)c1)OCCO2 | inactive | inactive
31 | CC(Cc1ccc2c(c1)OCO2)NO (stereo not drawn) | inactive | inactive
32 | CC(C)C(Br)C(=O)NC(N)=O (stereo not drawn) | inactive | inactive
33 | CNC(=O)NC(O)C(Cl)(Cl)Cl (stereo not drawn) | inactive | inactive
34 | C#C[C@]1(O)CC[C@H]2[C@@H]3CCC4=CC(=O)CCC4=C3C=C[C@@]21CC | 2.06 µM (active) | inactive
35 | CC[n+]1c(-c2ccccc2)c2cc(N)ccc2c2ccc(N)cc21 | inactive | inactive
36 | C#C[C@]1(O)C=C[C@H]2[C@@H]3CCC4=CC(=O)CC[C@@H]4[C@H]3CC[C@@]21CC | 6.51 µM (active) | inactive
37 | Oc1c(Br)cc(Br)cc1Br | inactive | inactive
38 | CC(C)(O)C(Cl)(Cl)Cl |  | inactive
39 | C=CC[C@]1(O)CC[C@H]2[C@@H]3CCC4=CC(=O)CCC4=C3C=C[C@@]21C |  | inactive
40 | CCOC(=O)C(c1c(O)c2ccccc2oc1=O)c1c(O)c2ccccc2oc1=O |  | inactive
41 | CCc1cc(OC)c(C[C@H](C)N)cc1OC |  | inactive
42 | Cc1ccc(N=CN(C)C=Nc2ccc(C)cc2C)c(C)c1 | inactive | inactive
43 | O=C(O)CCCCCCNC1c2ccccc2CCc2ccccc21 | inactive | inactive
44 | C=CCOC(Cn1ccnc1)c1ccc(Cl)cc1Cl (stereo not drawn) | 20.6 µM (active) | inactive
45 | C[C@@H]1O[C@@H](O[C@@H]2C=C3CC[C@@H]4[C@H](CC[C@]5(C)[C@@H](c6ccc(=O)oc6)CC[C@]45O)[C@@]3(C)CC2)[C@H](O)[C@H](O)[C@H]1O | 0.0197 µM (active) | inactive
46 | Nc1ccccc1C(=O)OCC(O)CO (stereo not drawn) |  | inactive
47 | C[C@@H]1CC[C@H]2[C@@H](C)C(=O)O[C@@H]3O[C@@]4(C)CC[C@@H]1[C@]32OO4 |  | inactive
48 | COc1cc(C[C@@H](C)N)c(OC)cc1Br | inactive | inactive
49 | C[N+]1(CCC(C(N)=O)(c2ccccc2)c2ccccc2)CCCCC1 | inactive | inactive
50 | Cc1ncc2n1-c1ccc(Cl)cc1C(c1ccccc1F)=NC2 |  | inactive
51 | CCOC(=O)c1cncn1C(C)c1ccccc1 (stereo not drawn) | inactive | inactive
52 | CN(C)CCc1c[nH]c2cccc(O)c12 | inactive | inactive

Row | SMILES | Potency [1] | Potency [2]
53 | CN1C[C@@H](NS(=O)(=O)N(C)C)C[C@@H]2c3cccc4c3c(cn4C)C[C@H]21 |  | inactive
54 | CCCC[N+]1(C)[C@@H]2CC(OC(=O)[C@H](CO)c3ccccc3)C[C@H]1[C@@H]1O[C@@H]12 (stereo partly drawn) | inactive | inactive
55 | Nc1ccc(Cl)cc1C(=O)c1ccccc1F |  | inactive
56 | Nc1ccc(N)cc1 | inactive | inactive
57 | CC(C)(C)OC(=O)c1ncn2c1[C@@H]1CCCN1C(=O)c1c(Br)cccc1-2 | inactive | inactive
58 | CC(CC(C#N)(c1ccccc1)c1ccccc1)N(C)C (stereo not drawn) |  | inactive
59 | NCc1cccnc1 | inactive | inactive
60 | OC(O)C(Cl)(Cl)Cl | inactive | inactive
61 | CC(Cc1ccccc1)NCCCCl (stereo not drawn) |  | inactive
62 | CCCOC(=O)Cc1ccc(OCC(=O)N(CC)CC)c(OC)c1 |  | inactive
63 | C[N+](C)(C)CCOC(=O)C(O)(c1ccccc1)c1ccccc1 | inactive | inactive
64 | CC(C)[N+](C)(CCC(C(N)=O)(c1ccccc1)c1ccccc1)C(C)C | inactive | inactive
65 | CC(Cc1ccccc1)NCc1ccccc1Cl (stereo not drawn) | inactive | inactive
66 | Cc1nnc2n1-c1sc(CCc3ccc(CC(C)C)cc3)cc1C(c1ccccc1Cl)=NC2C (stereo not drawn) | 14.6 µM (active) | inactive
67 | COc1ccc2[nH]cc(CCN(C(C)C)C(C)C)c2c1 | inactive | inactive
68 | CC(CC(C(N)=O)(c1ccccc1)c1ccccc1)N(C)C (stereo not drawn) |  | inactive
69 | CC[C@H](O)C(C[C@H](C)N(C)C)(c1ccccc1)c1ccccc1 |  | inactive
70 | CC1N=C(N)OC1c1ccccc1 (stereo not drawn) | inactive | inactive
71 | O=c1n(Cl)c(=O)n(Cl)c(=O)n1Cl | inactive | inactive
72 | CCN1CCCC1CNC(=O)C(O)(c1ccccc1)c1ccccc1 (stereo not drawn) |  | inactive
73 | O=C1NCN(c2ccccc2)C12CCN(CCCOc1ccc(F)cc1)CC2 |  | inactive
74 | C=CCN1CC[C@]23CCCC[C@H]2[C@H]1Cc1ccc(O)cc13 |  | inactive
75 | O=C(NC(=O)c1c(F)cccc1F)Nc1cc(Cl)c(OC(F)(F)C(F)C(F)(F)F)cc1Cl (stereo not drawn) |  | inactive
76 | C[C@]12CC[C@H]3[C@@H](CCC4=CC(=O)CC[C@@]43C)[C@@H]1CC[C@@H]2C(=O)O |  | inactive
